# Compounds with a hit are over-represented: about 18% of the library has one in this group of screens.
# TDP1 cell noCPT – qHTS for Inhibitors of human tyrosyl-DNA phosphodiesterase 1 (TDP1): qHTS in cells in absence of CPT; Potency, µM (series often up to 46.2 µM), inactives show at the top dose activity change, negative = growth inhibition, actives largely listed as inhibitors; DT40 Tdp1-/- hTDP1 cells, no CPT, ATP luminescence, 48 h; actives 15% (n = 420,000); note: potency is the fitted concentration of half-maximal effect; nearly all actives have a fitted effect of over 55% in size
#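 Chicken DT40 Tdp1-/- cells complemented with human TDP1, screened without camptothecin (DMSO vehicle only), 400 cells/well. Compounds pin-transferred, cells incubated at 37 °C for at least 48 hr. Growth read as ATP-dependent luminescence (CellTiter-Glo, 30 min at RT).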
# IL1B secr inh – qHTS for Inhibitors of Inflammasome Signaling: IL-1-beta AlphaLISA Primary Screen | AID 743279, 2014 | activity change, % at 57.5 µM | actives 4.7% (n = 360,000) | THP-1 LPS/ATP IL-1B secretion, AlphaLISA, 16 h; stronger effect = lower value; in the data active = activity change below about -50%; inconclusive = mostly about -30% to -49%
#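 THP-1 cells pretreated 1 hr with compounds (up to 57.5 uM final), then stimulated with LPS (250 ng/mL final) plus ATP (1.25 mM final); secreted IL-1B measured by AlphaLISA after 16 hr, decreased signal indicating inhibition.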
# RORgamma inh – qHTS for inhibitors of ROR gamma transcriptional activity; Nuclear receptor ROR-gamma (Mus musculus), P51450; Drosophila S2 Gal4-RORgamma UAS-luciferase reporter, 20 h; Potency, µM (series often up to 53.6 µM), without a hit: at the highest dose activity change, negative = inhibition, most hits filed as inhibitors; actives 5.4% (n = 310,000); note: potency is the fitted concentration of half-maximal effect; nearly all actives have a fitted effect of over 60% in size
# Target sequence (P51450 whole entry, looked up, the tested form may be a part): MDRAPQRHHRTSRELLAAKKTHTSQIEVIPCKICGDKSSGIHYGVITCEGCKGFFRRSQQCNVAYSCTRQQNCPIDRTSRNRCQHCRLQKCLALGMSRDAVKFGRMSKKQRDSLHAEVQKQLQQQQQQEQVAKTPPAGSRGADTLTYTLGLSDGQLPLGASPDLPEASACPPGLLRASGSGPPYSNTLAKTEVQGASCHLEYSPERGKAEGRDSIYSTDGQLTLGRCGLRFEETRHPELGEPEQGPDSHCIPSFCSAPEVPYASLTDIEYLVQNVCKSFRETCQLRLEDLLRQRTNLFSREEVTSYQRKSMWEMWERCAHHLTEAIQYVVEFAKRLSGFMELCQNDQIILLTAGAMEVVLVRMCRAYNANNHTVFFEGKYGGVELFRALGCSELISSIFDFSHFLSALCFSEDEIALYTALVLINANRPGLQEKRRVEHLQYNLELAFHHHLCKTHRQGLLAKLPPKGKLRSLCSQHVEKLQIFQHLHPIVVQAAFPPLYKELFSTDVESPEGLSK
#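 Using a luciferase readout, inhibitors were identified by reduced reporter activity in Drosophila cells coexpressing a copper-inducible Gal4–ROR gamma fusion and UAS-driven Photinus luciferase, incubated 20 hr after 700 uM copper sulfate.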
# LDHA block – qHTS assay for inhibitors of human lactate dehydrogenase. purified LDHA, NADH/diaphorase-resazurin fluorescence; stronger effect = lower value. activity change, % (values are at about 110 or 230 µM). actives 0.15% (n = 480,000). AID 1347041, 2019; in the data active = activity change below about -30%; inconclusive = mostly about -25% to -30%;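 note: plate controls were DMSO wells for no effect and wells without enzyme for full effect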
#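 Remaining NADH was detected by diaphorase (0.133 mg/mL) converting 37 µM resazurin to fluorescent resorufin, read at 0 and 20 minutes. The preceding 5-minute room-temperature reaction used 2 nM LDHA, 0.2 mM sodium pyruvate and 0.06 mM NADH at pH 7.4.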
# DT40 TDP1 CPT – qHTS for Inhibitors of human tyrosyl-DNA phosphodiesterase 1 (TDP1): qHTS in cells in presence of CPT. actives 12% (n = 420,000). chicken DT40 Tdp1-/-;hTDP1 cells + 20 nM CPT, ATP luminescence, 48 h. AID 686979, 2013. Potency, µM (top dose mostly 46.2 µM), without a hit: at the highest dose activity change, negative = growth inhibition, actives largely listed as inhibitors; note: potency is the fitted concentration of half-maximal effect; nearly all actives have a fitted effect of over 55% in size
#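 Chicken DT40 Tdp1-/- cells complemented with human TDP1, 400 cells/well, exposed to compounds plus 20 nM camptothecin for at least 48 h at 37 C; viability read as ATP content by CellTiter-Glo luminescence.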
# Gal4-VP16 FLuc – VP16 counterscreen qHTS for inhibitors of ROR gamma transcriptional activity. Drosophila S2 Gal4-VP16 UAS-luciferase, luminescence, 20 h. Potency, µM (series often up to 53.6 µM), for inactives: at the top dose activity, negative = inhibition, hits mostly inhibitors. actives 3.5% (n = 310,000). AID 2546, 2010;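 note: Gal4-VP16 expression switched on by copper sulfate through the metallothionein promoter; potency is the fitted concentration of half-maximal effect; nearly all actives have a fitted effect of over 50% in size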
# Numbers without * were called inactive; i = inactive; ? = inconclusive; . = no result given; [ ] = remark or other dose. Unless noted, calls come from the whole dose curve; as a rule, active = well fitted curve in the direction sought with a large enough effect; inconclusive = small, poorly fitted or top-dose-only effect, or another doubt; inactive = no such curve, though single readings can be large; an effect the other way counts as inactive or inconclusive. Unless noted, % is set by controls: 0 for no effect and ±100 for the full control effect.
SMILES,TDP1 cell noCPT,IL1B secr inh,RORgamma inh,LDHA block,DT40 TDP1 CPT,Gal4-VP16 FLuc
N#Cc1cccc(Oc2cccc(-c3cnc4ccccc4n3)c2)c1C#N,.,.,.,-3,.,.
CCCC[n+]1c(NCc2cc(Cl)ccc2[O-])[nH]c2ccccc21,.,.,.,-13,.,.
Cc1cccc(C)c1OCC(O)CN1CCN(c2ccccn2)CC1 (stereo not drawn),-6%,16,-22%,1,4%,-1%
C=CCSc1nc2c(c(=O)n(C)c(=O)n2C)n1Cc1cccc(C)c1,.,.,.,-22,.,.
CCn1c(/C=C/c2cn(C)c3ccccc23)nc2ccccc2c1=O,.,.,.,-5,.,.
CCN(CC)c1nc2ccccc2nc1C(=O)Nc1cccc(C)c1C,.,.,.,5,.,.
COC(=O)C1CSC(c2ccc(Cl)cc2)N1C(=O)c1ccccc1 (stereo not drawn),18µM*,53,34%,2,21µM*,3%[10 µM]
Cc1cccc(-c2nc3cc(NC(=O)C4CCCO4)ccc3o2)c1 (stereo not drawn),?,-3,0.28µM*,-3,?,?
CC1=CC(C)[C@H](/C=N/n2c(=O)[nH]c3c([nH]c4ccc(C)cc43)c2=O)C(C)C1 (stereo partly drawn),13µM*,-6,-5%,-5,8.2µM*,-24%
O=C(CN1C(=O)S/C(=C\c2ccc(Cl)cc2)C1=O)NC1C=CS(=O)(=O)C1 (stereo not drawn),?,-69*,-23%,-2,5.2µM*,-10%
CCCC(=O)N1CCN(c2nc3ccc(F)cc3s2)CC1,12µM*,.,.,-17,15µM*,.
CC(=O)c1cccc(S(=O)(=O)N2CCN(c3nc4cc(C)cc(C)c4cc3C#N)CC2)c1,?,-25,19%,-4,15µM*,-5%
O=C(NCc1ccccc1Cl)c1cccc(OC2CCN(C(=O)C3CC3)CC2)c1,?,-2,10%,-2,16µM*,-17%
O=C(Nc1ccc2c(c1)oc1ccc(S(=O)(=O)N3CCCC3)cc12)C1CC1,?,-57*,12%,-2,?,-5%
CCOC(=O)CC(=O)CSc1nc(CC)c(C)cc1C#N,13µM*,-6,-8%,3,?,0%
Cc1ccc(-n2cc(CNCCn3nc(C)cc3C)c(-c3ccc(F)cc3)n2)cc1,23µM*,-91*,4%,-2,15µM*,-5%
NC(=O)C1=C[C@H](c2ccc(Br)cc2)C[C@H](OCc2ccc(CO)cc2)O1,21µM*,-13,25%,1,13µM*,-19%
Cc1nonc1CN1CCN(C(C(=O)O)c2c[nH]c3cc(Cl)ccc23)CC1 (stereo not drawn),.,.,.,-3,.,.
CCc1ccc(-n2c(N3CCN(c4cccc(C)c4C)CC3)nc3ccccc3c2=O)cc1,?,.,.,-6,?,.
O=C(NCC1OCCc2ccccc21)c1ccc(NC(=O)c2cccc(Br)c2)cc1 (stereo not drawn),7.3µM*,18,?,2,7.3µM*,?
O=C(c1ccc(Cn2nnc3ccccc32)cc1)N1CCN(S(=O)(=O)c2ccc(F)cc2)CC1,.,.,.,-2,.,.
CN(CC(=O)Nc1ccc(C(F)(F)F)cc1)C1CCc2ccccc21 (stereo not drawn),.,.,.,4,.,.
CCCCC(CC)C(=O)Nc1cc(C(=O)NCCC)ccc1N1CCC2(CC1)CC(c1ccccc1)=NO2 (stereo not drawn),?,-17,15%,1,6.5µM*,1%
CCCNC(=O)C1(C)CCN1C(=O)c1ccc(C(C)(C)C)cc1 (stereo not drawn),15µM*,23,.,-5,?,.
COc1ccc(/C=N\NC(=O)c2ccccc2)cc1COc1ccccc1,?,i,?,-5,?,?
SMILES,TDP1 cell noCPT,IL1B secr inh,RORgamma inh,LDHA block,DT40 TDP1 CPT,Gal4-VP16 FLuc
CCc1ccc(/C=N/O)cc1,.,.,.,1,.,.
COc1ccc(NC(C)=O)cc1NC(=O)c1cccc(S(=O)(=O)N2CCc3ccccc32)c1,-11%,-15,.,1,-16%,.
CCN(CC)c1ccc(S(=O)(=O)N2CCOCC2)cc1NC(=O)COC(=O)c1ccco1,-24%,-6,.,-2,3%,.
OCCNc1nc(Nc2ccccc2)nc2ccccc12,13µM*,.,-32%,-14,10µM*,-7%
CN(CC(=O)Nc1ccc(F)cc1)C(=O)COC(=O)Cc1c(F)cccc1Cl,6.5µM*,-17,.,-7,-12%,.
Cc1cc(C)c2c(=O)cc(C(=O)N(Cc3cccs3)C3CCS(=O)(=O)C3)oc2c1 (stereo not drawn),.,.,.,5,.,.
COc1ccc(NC(=O)CCOc2ccc(C)cc2)cc1S(=O)(=O)N1CCCCC1,?,-12,.,4,?,.
Cc1c(-c2ccccc2)oc2c(C(=O)NC3CCN(Cc4ccccc4)C3)cccc2c1=O (stereo not drawn),.,.,.,8,.,.
Cc1cc(C(=O)C(=O)O)c(C)n1-c1ccc(Cl)c(Cl)c1,-5%,?,11%,-5,7%,17%
CCOc1ccccc1N(CC(=O)NC(C)CC)S(C)(=O)=O (stereo not drawn),.,.,.,-9,.,.
COc1ccc(OC)c(CNCc2cccn2-c2nnc(N3CCN(C)CC3)s2)c1,.,.,.,-2,.,.
Cc1ccc(OCC(=O)OC2=C(C(=O)c3ccccc3)N(C)S(=O)(=O)c3ccccc32)cc1,4.1µM*,.,.,2,?,.
Cc1nn(C)c(Cl)c1CN1CCCC(C(=O)Nc2ccc(-c3cscn3)cc2)C1 (stereo not drawn),?,-69*,-1%,3,16µM*,10%
CCN(CC(=O)Nc1ccccc1C(F)(F)F)Cc1nc2ccccc2o1,.,.,.,-4,.,.
O=C(CN1C(=O)CCC1=O)NCC12CC3CC(CC(C3)C1)C2,26µM*,?,29%,-7,?,-3%
CC(C)CCNC(=O)CCc1c[nH]c2ccccc12,.,.,.,2,.,.
COc1ccc(OC)c(N(CCN2C(=O)c3ccccc3C2=O)C(=O)CCl)c1,21µM*,-104*,.,-1,?,.
O=[N+]([O-])c1ccc(N/N=C2\CC3CC=CC23)cc1 (stereo not drawn),?,?,?,-1,23µM*,2%
COc1cccc(-c2ccc(NC(=O)C3CCCN(Cc4cc(C)[nH]n4)C3)cc2)c1 (stereo not drawn),?,-21,-11%,-9,?,16%
CCC(C)Nc1nc(N)c([N+](=O)[O-])c(NCc2ccccc2)n1 (stereo not drawn),?,14,22%,-3,?,-9%
Cc1ccc(Cn2c(=N)n(CC(O)COc3ccccc3)c3ccccc32)cc1 (stereo not drawn),9.2µM*,0,5µM*,-5,18µM*,7.1µM*

# From PubChem BioAssay
